# Measurements as given in PubChem BioAssay AID1159580 (chemical genetic matrix, 2015).
# The whole screen tested about 5,500 compounds, of which about 2,000 (36%) were called active. Inconclusive results (about 18%) are left out. Some of the results follow. Unmarked numbers belong to inactive results. Cut-off read from the data, not from the text of the source: active = normalized growth mostly below about 0.91 (no sharp cut-off); inconclusive = no clear call, values can overlap the other calls; inactive = mostly above about 0.92.
# Experiment: chemical genetic growth profiling, strain panel (AID 1159580);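 note: tested at 20 µM; growth read once vehicle control cultures reached saturation at 30 °C; 1 = growth at the plate median or of vehicle wells; lower values mean less growth of the strain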
# Settings: growth OD
smiles,measurement,setting,value
CCOC(=O)c1c(C)cc(OC)cc1O,normalized growth,"S. cerevisiae deletion strains, locus YJR075W, strain HOC1, active compounds read low",0.936
same,normalized growth,"S. cerevisiae deletion strains, locus YKL009W, strain mrt4, active compounds read low",0.939
same,normalized growth,"S. cerevisiae deletion strains, locus YKL068W, active compounds read low",0.956
same,normalized growth,"S. cerevisiae deletion strains, locus YKL085W, strain MDH1 (second series), active compounds read low",0.946
same,normalized growth,"S. cerevisiae deletion strains, locus YKL085W, strain MDH1, active compounds read low",0.946
same,normalized growth,"S. cerevisiae deletion strains, locus YKL160W, strain elf1, active compounds read low",0.976
same,normalized growth,"S. cerevisiae deletion strains, locus YKL190W, strain CNB1, active compounds read low",0.996
same,normalized growth,"S. cerevisiae deletion strains, locus YKR001C, strain vps1, active compounds read low",0.842 (active)
same,normalized growth,"S. cerevisiae deletion strains, locus YKR026C, strain gcn3, active compounds read low",0.951
same,normalized growth,"S. cerevisiae deletion strains, locus YKR091W, strain srl3, active compounds read low",0.971
same,normalized growth,"S. cerevisiae deletion strains, locus YLL001W, strain dnm1, active compounds read low",0.962
same,normalized growth,"S. cerevisiae deletion strains, locus YLL026W, active compounds read low",0.965
same,normalized growth,"S. cerevisiae deletion strains, locus YLL041C, strain sdh2, active compounds read low",0.96
same,normalized growth,"S. cerevisiae deletion strains, locus YLR027C, strain aat2, active compounds read low",0.963
same,normalized growth,"S. cerevisiae deletion strains, locus YLR039C, strain RIC1, active compounds read low",0.872
same,normalized growth,"S. cerevisiae deletion strains, locus YLR058C, strain SHM2, active compounds read low",0.993
same,normalized growth,"S. cerevisiae deletion strains, locus YLR102C, strain apc9, active compounds read low",0.946
same,normalized growth,"S. cerevisiae deletion strains, locus YLR113W, strain HOG1, active compounds read low",0.835 (active)
same,normalized growth,"S. cerevisiae deletion strains, locus YLR221C, strain rsa3, active compounds read low",0.949
same,normalized growth,"S. cerevisiae deletion strains, locus YLR258W, strain gsy2, active compounds read low",0.964
same,normalized growth,"S. cerevisiae deletion strains, locus YLR262C, strain YPT6 (second series), active compounds read low",0.731 (active)
same,normalized growth,"S. cerevisiae deletion strains, locus YLR262C, strain YPT6, active compounds read low",0.928
same,normalized growth,"S. cerevisiae deletion strains, locus YLR268W, strain sec22, active compounds read low",0.958
same,normalized growth,"S. cerevisiae deletion strains, locus YLR320W, strain mms22, active compounds read low",0.859 (active)
same,normalized growth,"S. cerevisiae deletion strains, locus YLR330W, strain CHS5, active compounds read low",1.01
same,normalized growth,"S. cerevisiae deletion strains, locus YLR342W, strain FKS1 (second series), active compounds read low",0.971
same,normalized growth,"S. cerevisiae deletion strains, locus YLR342W, strain FKS1, active compounds read low",0.984
same,normalized growth,"S. cerevisiae deletion strains, locus YLR357W, strain rsc2, active compounds read low",0.969
same,normalized growth,"S. cerevisiae deletion strains, locus YLR370C, strain arc18, active compounds read low",0.981
same,normalized growth,"S. cerevisiae deletion strains, locus YLR371W, strain rom2, active compounds read low",0.962
same,normalized growth,"S. cerevisiae deletion strains, locus YLR384C, strain iki3, active compounds read low",0.972
same,normalized growth,"S. cerevisiae deletion strains, locus YLR418C, strain cdc73, active compounds read low",0.891
same,normalized growth,"S. cerevisiae deletion strains, locus YML016C, strain PPZ1, active compounds read low",0.988
same,normalized growth,"S. cerevisiae deletion strains, locus YML032C, strain rad52, active compounds read low",0.91
same,normalized growth,"S. cerevisiae deletion strains, locus YML120C, strain ndi1, active compounds read low",0.972
same,normalized growth,"S. cerevisiae deletion strains, locus YML124C, strain tub3, active compounds read low",0.947
same,normalized growth,"S. cerevisiae deletion strains, locus YMR058W, strain fet3, active compounds read low",0.968
same,normalized growth,"S. cerevisiae deletion strains, locus YMR078C, strain ctf18, active compounds read low",0.926
same,normalized growth,"S. cerevisiae deletion strains, locus YMR125W, strain sto1, active compounds read low",1
same,normalized growth,"S. cerevisiae deletion strains, locus YMR129W, active compounds read low",0.977
same,normalized growth,"S. cerevisiae deletion strains, locus YMR205C, strain PFK2, active compounds read low",0.887
same,normalized growth,"S. cerevisiae deletion strains, locus YMR223W, strain ubp8, active compounds read low",0.924
same,normalized growth,"S. cerevisiae deletion strains, locus YMR231W, strain pep5, active compounds read low",0.985
same,normalized growth,"S. cerevisiae deletion strains, locus YMR263W, strain SAP30, active compounds read low",0.985
same,normalized growth,"S. cerevisiae deletion strains, locus YMR307W, strain GAS1, active compounds read low",0.996
same,normalized growth,"S. cerevisiae deletion strains, locus YNL067W, strain RPL9B, active compounds read low",0.99
same,normalized growth,"S. cerevisiae deletion strains, locus YNL071W, strain lat1, active compounds read low",0.795 (active)
same,normalized growth,"S. cerevisiae deletion strains, locus YNL128W, strain TEP1, active compounds read low",1.01
same,normalized growth,"S. cerevisiae deletion strains, locus YNL153C, strain GIM3, active compounds read low",0.989
same,normalized growth,"S. cerevisiae deletion strains, locus YNL183C, strain NPR1, active compounds read low",0.872
same,normalized growth,"S. cerevisiae deletion strains, locus YNL209W, strain ssb2, active compounds read low",0.992
same,normalized growth,"S. cerevisiae deletion strains, locus YNL233W, strain BNI4, active compounds read low",0.98
same,normalized growth,"S. cerevisiae deletion strains, locus YNL248C, strain rpa49, active compounds read low",0.936
same,normalized growth,"S. cerevisiae deletion strains, locus YNL250W, strain rad50, active compounds read low",0.963
same,normalized growth,"S. cerevisiae deletion strains, locus YNL271C, strain bni1, active compounds read low",0.949
same,normalized growth,"S. cerevisiae deletion strains, locus YNL298W, strain CLA4, active compounds read low",0.965
same,normalized growth,"S. cerevisiae deletion strains, locus YNL307C, strain MCK1, active compounds read low",0.734 (active)
same,normalized growth,"S. cerevisiae deletion strains, locus YNL322C, strain KRE1 (second series), active compounds read low",0.952
same,normalized growth,"S. cerevisiae deletion strains, locus YNL322C, strain KRE1, active compounds read low",0.989
same,normalized growth,"S. cerevisiae deletion strains, locus YNR049C, strain mso1, active compounds read low",0.967
same,normalized growth,"S. cerevisiae deletion strains, locus YNR052C, strain pop2, active compounds read low",0.976
same,normalized growth,"S. cerevisiae deletion strains, locus YOL006C, strain TOP1, active compounds read low",0.77
same,normalized growth,"S. cerevisiae deletion strains, locus YOL012C, strain htz1",0.775
same,normalized growth,"S. cerevisiae deletion strains, locus YOL147C, strain pex11, active compounds read low",0.947
same,normalized growth,"S. cerevisiae deletion strains, locus YOR001W, strain rrp6, active compounds read low",0.974
same,normalized growth,"S. cerevisiae deletion strains, locus YOR061W, strain CKA2, active compounds read low",1
same,normalized growth,"S. cerevisiae deletion strains, locus YOR069W, strain VPS5, active compounds read low",0.989
same,normalized growth,"S. cerevisiae deletion strains, locus YOR070C, strain gyp1, active compounds read low",0.963
same,normalized growth,"S. cerevisiae deletion strains, locus YOR080W, strain dia2, active compounds read low",0.997
same,normalized growth,"S. cerevisiae deletion strains, locus YOR083W, strain WHI5, active compounds read low",0.955
same,normalized growth,"S. cerevisiae deletion strains, locus YOR106W, strain vam3, active compounds read low",0.936
same,normalized growth,"S. cerevisiae deletion strains, locus YOR136W, strain idh2, active compounds read low",0.955
same,normalized growth,"S. cerevisiae deletion strains, locus YOR144C, strain elg1, active compounds read low",0.957
same,normalized growth,"S. cerevisiae deletion strains, locus YOR184W, strain ser1, active compounds read low",0.808 (active)
same,normalized growth,"S. cerevisiae deletion strains, locus YOR231W, strain MKK1, active compounds read low",0.924
same,normalized growth,"S. cerevisiae deletion strains, locus YOR265W, strain rbl2, active compounds read low",0.962
same,normalized growth,"S. cerevisiae deletion strains, locus YOR270C, strain vph1, active compounds read low",0.727 (active)
same,normalized growth,"S. cerevisiae deletion strains, locus YOR290C, strain snf2, active compounds read low",0.929
same,normalized growth,"S. cerevisiae deletion strains, locus YOR316C, strain cot1, active compounds read low",0.964
same,normalized growth,"S. cerevisiae deletion strains, locus YPL051W, strain arl3, active compounds read low",0.96
same,normalized growth,"S. cerevisiae deletion strains, locus YPL055C, strain LGE1, active compounds read low",0.972
same,normalized growth,"S. cerevisiae deletion strains, locus YPL078C, strain atp4, active compounds read low",0.932
same,normalized growth,"S. cerevisiae deletion strains, locus YPL106C, strain sse1, active compounds read low",1.02
same,normalized growth,"S. cerevisiae deletion strains, locus YPL240C, strain hsp82, active compounds read low",0.987
same,normalized growth,"S. cerevisiae deletion strains, locus YPL241C, strain CIN2, active compounds read low",0.991
same,normalized growth,"S. cerevisiae deletion strains, locus YPL256C, strain CLN2, active compounds read low",0.866
same,normalized growth,"S. cerevisiae deletion strains, locus YPR119W, strain clb2, active compounds read low",0.933
same,normalized growth,"S. cerevisiae deletion strains, locus YPR141C, strain kar3, active compounds read low",0.946
same,normalized growth,"S. cerevisiae deletion strains, locus YPR163C, strain tif3, active compounds read low",0.957
same,normalized growth,"S. cerevisiae deletion strains, locus YPR167C, strain met16, active compounds read low",0.96
same,normalized growth,"S. cerevisiae deletion strains, strain wtn01, active compounds read low",0.928
same,normalized growth,"S. cerevisiae strains, strain wild type, active compounds read low",0.978
